The whole screen tested about 5,500 compounds, of which about 2,000 (36%) were called active. Not shown: some 18% with an inconclusive outcome. No stated cut-off is given here; in the data, active means normalized growth mostly below about 0.91 (no sharp cut-off); inconclusive means no clear call, values can overlap the other calls; inactive means mostly above about 0.92. Some of the results follow.
Test: chemical genetic growth profiling, strain panel (AID 1159580);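 further: tested at 20 µM; growth read once vehicle control cultures reached saturation at 30 °C; 1 = growth at the plate median or of vehicle wells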
Conditions: S. cerevisiae deletion strains, growth OD
[1] = locus YAL021C, strain ccr4, stronger effect = lower value
[2] = locus YAL026C, strain drs2, stronger effect = lower value
[3] = locus YAL030W, strain snc1, stronger effect = lower value
[4] = locus YBL061C, strain skt5, stronger effect = lower value
[5] = locus YBR009C, strain hhf1, stronger effect = lower value
[6] = locus YBR023C, strain chs3, stronger effect = lower value
[7] = locus YBR171W, strain sec66, stronger effect = lower value
[8] = locus YBR231C, strain swc5, stronger effect = lower value
[9] = locus YBR279W, strain paf1, stronger effect = lower value
[10] = locus YCL011C, strain gbp2, stronger effect = lower value
[11] = locus YCL016C, strain dcc1, stronger effect = lower value
[12] = locus YCL069W, strain vba3, stronger effect = lower value
[13] = locus YCR088W, strain abp1, stronger effect = lower value
[14] = locus YDL005C, strain med2, stronger effect = lower value
[15] = locus YDL040C, strain nat1, stronger effect = lower value
[16] = locus YDR001C, strain nth1, stronger effect = lower value
[17] = locus YDR069C, strain doa4, stronger effect = lower value
[18] = locus YDR137W, strain rgp1, stronger effect = lower value
[19] = locus YDR159W, strain sac3, stronger effect = lower value
[20] = locus YDR297W, strain sur2, stronger effect = lower value
[21] = locus YDR334W, strain swr1, stronger effect = lower value
[22] = locus YDR335W, strain msn5, stronger effect = lower value
[23] = locus YDR392W, strain spt3, stronger effect = lower value
[24] = locus YEL003W, strain gim4, stronger effect = lower value
[25] = locus YEL037C, strain rad23, stronger effect = lower value
[26] = locus YEL061C, strain CIN8 (second series), stronger effect = lower value
[27] = locus YER015W, strain faa2, stronger effect = lower value
[28] = locus YER016W, strain bim1, stronger effect = lower value
[29] = locus YER111C, strain swi4, stronger effect = lower value
[30] = locus YER155C, strain BEM2 (second series), stronger effect = lower value
[31] = locus YFR010W, strain ubp6, stronger effect = lower value
[32] = locus YGL167C, strain pmr1, stronger effect = lower value
[33] = locus YGL173C, strain kem1, stronger effect = lower value
[34] = locus YGL227W, strain vid30, stronger effect = lower value
[35] = locus YGL240W, strain doc1, stronger effect = lower value
[36] = locus YGL253W, strain hxk2, stronger effect = lower value
[37] = locus YHR013C, strain ard1, stronger effect = lower value
[38] = locus YHR027C, strain rpn1, stronger effect = lower value
[39] = locus YHR030C, strain SLT2, stronger effect = lower value
[40] = locus YHR079C, strain IRE1, stronger effect = lower value
[41] = locus YHR142W, strain chs7, stronger effect = lower value
[42] = locus YJL092W, strain hpr5, stronger effect = lower value
[43] = locus YJL095W, strain BCK1 (second series), stronger effect = lower value
[44] = locus YJL095W, strain BCK1, stronger effect = lower value
[45] = locus YJL115W, strain asf1, stronger effect = lower value
[46] = locus YJL129C, strain trk1, stronger effect = lower value
[47] = locus YJL154C, strain vps35, stronger effect = lower value
[48] = locus YJL164C, strain tpk1, stronger effect = lower value
[49] = locus YJL166W, strain qcr8, stronger effect = lower value
[50] = locus YJR066W, strain TOR1, stronger effect = lower value
[51] = locus YKL160W, strain elf1, stronger effect = lower value
[52] = locus YKR026C, strain gcn3, stronger effect = lower value
[53] = locus YKR091W, strain srl3, stronger effect = lower value
[54] = locus YLL001W, strain dnm1, stronger effect = lower value
[55] = locus YLL026W, stronger effect = lower value
[56] = locus YLL041C, strain sdh2, stronger effect = lower value
[57] = locus YLR027C, strain aat2, stronger effect = lower value
[58] = locus YLR113W, strain HOG1, stronger effect = lower value
[59] = locus YLR221C, strain rsa3, stronger effect = lower value
[60] = locus YLR258W, strain gsy2, stronger effect = lower value
[61] = locus YLR262C, strain YPT6 (second series), stronger effect = lower value
[62] = locus YLR320W, strain mms22, stronger effect = lower value
[63] = locus YLR342W, strain FKS1, stronger effect = lower value
[64] = locus YLR357W, strain rsc2, stronger effect = lower value
[65] = locus YLR370C, strain arc18, stronger effect = lower value
[66] = locus YLR384C, strain iki3, stronger effect = lower value
[67] = locus YML120C, strain ndi1, stronger effect = lower value
[68] = locus YMR058W, strain fet3, stronger effect = lower value
[69] = locus YMR125W, strain sto1, stronger effect = lower value
[70] = locus YMR129W, stronger effect = lower value
[71] = locus YMR205C, strain PFK2, stronger effect = lower value
[72] = locus YMR231W, strain pep5, stronger effect = lower value
[73] = locus YNL071W, strain lat1, stronger effect = lower value
[74] = locus YNL183C, strain NPR1, stronger effect = lower value
[75] = locus YNL209W, strain ssb2, stronger effect = lower value
[76] = locus YNL248C, strain rpa49, stronger effect = lower value
[77] = locus YNL322C, strain KRE1 (second series), stronger effect = lower value
[78] = locus YNR049C, strain mso1, stronger effect = lower value
[79] = locus YOR001W, strain rrp6, stronger effect = lower value
[80] = locus YOR070C, strain gyp1, stronger effect = lower value
[81] = locus YOR080W, strain dia2, stronger effect = lower value
[82] = locus YOR083W, strain WHI5, stronger effect = lower value
[83] = locus YOR106W, strain vam3, stronger effect = lower value
[84] = locus YOR231W, strain MKK1, stronger effect = lower value
[85] = locus YOR265W, strain rbl2, stronger effect = lower value
[86] = locus YOR270C, strain vph1, stronger effect = lower value
[87] = locus YOR290C, strain snf2, stronger effect = lower value
[88] = locus YPL051W, strain arl3, stronger effect = lower value
[89] = locus YPL078C, strain atp4, stronger effect = lower value
[90] = locus YPL106C, strain sse1, stronger effect = lower value
[91] = locus YPL240C, strain hsp82, stronger effect = lower value
[92] = locus YPL256C, strain CLN2, stronger effect = lower value

Measured: normalized growth

CC(C)c1cccc(O)c(=O)c1
active: [1] 0.0678 | [2] 0.0622 | [3] 0.0616 | [4] 0.0689 | [5] 0.0635 | [6] 0.0691 | [7] 0.0935 | [8] 0.0694 | [9] 0.0689 | [10] 0.0593 | [11] 0.0739 | [12] 0.0926 | [13] 0.0649 | [14] 0.0881 | [15] 0.0703 | [16] 0.0642 | [17] 0.0633 | [18] 0.0985 | [19] 0.0917 | locus YDR195W, strain ref2 0.166 | [20] 0.0622 | [21] 0.0664 | [22] 0.0638 | [23] 0.0887 | [24] 0.0581 | [25] 0.0615 | [26] 0.0653 | [27] 0.0615 | [28] 0.067 | [29] 0.0815 | [30] 0.0927 | [31] 0.072 | [32] 0.091 | [33] 0.0718 | [34] 0.0687 | [35] 0.0871 | [36] 0.0611 | [37] 0.113 | [38] 0.0609 | [39] 0.126 | [40] 0.146 | [41] 0.0743 | [42] 0.0677 | [43] 0.0581 | [44] 0.145 | [45] 0.0902 | [46] 0.0856 | [47] 0.0621 | [48] 0.0686 | [49] 0.0625 | [50] 0.0572 | [51] 0.0788 | [52] 0.0743 | [53] 0.0697 | [54] 0.0706 | [55] 0.0634 | [56] 0.0616 | [57] 0.0581 | [58] 0.217 | [59] 0.059 | [60] 0.0639 | [61] 0.0819 | [62] 0.0828 | [63] 0.0743 | [64] 0.136 | [65] 0.0652 | [66] 0.0711 | [67] 0.0618 | [68] 0.0629 | [69] 0.0871 | [70] 0.0613 | [71] 0.091 | [72] 0.0803 | [73] 0.0663 | [74] 0.0186 | [75] 0.0585 | [76] 0.0753 | [77] 0.068 | [78] 0.0605 | [79] 0.0684 | [80] 0.123 | [81] 0.0682 | [82] 0.0692 | [83] 0.0676 | [84] 0.134 | [85] 0.0639 | [86] 0.101 | [87] 0.0651 | [88] 0.0708 | [89] 0.0754 | [90] 0.111 | [91] 0.0667 | [92] 0.121

CC(C)c1cccc(C(C)C)c1O
inactive: locus YAL013W, strain DEP1, stronger effect = lower value 1.01 | [1] 1 | [2] 0.993 | [3] 0.985 | locus YAL040C, strain CLN3, stronger effect = lower value 0.998 | [4] 0.983 | [5] 0.966 | [6] 0.977 | [7] 0.987 | [8] 0.997 | [9] 0.992 | [10] 0.991 | [11] 0.976 | locus YCL061C, strain MRC1 (second series), stronger effect = lower value 0.988 | locus YCL061C, strain MRC1, stronger effect = lower value 0.991 | [12] 0.992 | [13] 0.996 | [14] 0.984 | [15] 0.976 | [16] 0.994 | [17] 0.981 | [18] 0.966 | locus YDR150W, strain NUM1, stronger effect = lower value 0.993 | [19] 0.982 | locus YDR195W, strain ref2 0.951 | [20] 0.988 | [21] 0.988 | [22] 0.993 | locus YDR363W, strain ESC2, stronger effect = lower value 0.973 | [23] 0.869 | [24] 0.99 | [25] 0.986 | [26] 0.986 | locus YER002W, strain NOP16, stronger effect = lower value 0.986 | [27] 0.983 | [28] 0.979 | [29] 0.973 | [30] 0.996 | [31] 0.978 | [32] 0.972 | [33] 0.98 | [34] 0.988 | [35] 0.983 | [36] 0.997 | locus YGR078C, strain PAC10, stronger effect = lower value 1 | [37] 1.03 | [38] 0.99 | [39] 0.94 | [40] 0.954 | [41] 1.01 | [42] 0.992 | [43] 0.993 | [44] 0.992 | [45] 0.983 | [46] 0.992 | [47] 0.99 | [48] 0.979 | [49] 0.986 | locus YJL187C, strain SWE1, stronger effect = lower value 0.994 | [50] 0.935 | locus YJR075W, strain HOC1, stronger effect = lower value 1 | [51] 1 | [52] 0.953 | [53] 0.984 | [54] 0.988 | [55] 0.988 | [56] 0.996 | [57] 0.993 | [58] 0.996 | [59] 1.01 | [60] 0.991 | [61] 0.97 | [62] 0.935 | [63] 0.986 | [64] 0.939 | [65] 0.996 | [66] 0.971 | [67] 0.98 | [68] 0.996 | [69] 0.988 | [70] 1 | [71] 0.941 | [72] 0.992 | locus YMR263W, strain SAP30, stronger effect = lower value 1 | locus YMR307W, strain GAS1, stronger effect = lower value 1 | [73] 0.996 | locus YNL153C, strain GIM3, stronger effect = lower value 1.01 | locus YNL175C, strain NOP13, stronger effect = lower value 1.03 | [74] 0.942 | locus YNL197C, strain WHI3, stronger effect = lower value 1 | [75] 0.992 | locus YNL224C, strain SQS1, stronger effect = lower value 1.02 | [76] 1.01 | [77] 0.981 | locus YNL322C, strain KRE1, stronger effect = lower value 1.01 | [78] 0.983 | [79] 0.997 | [80] 0.99 | [81] 0.984 | locus YOR083W, strain WHI5 (second series), stronger effect = lower value 1.02 | [82] 1.01 | [83] 0.991 | [84] 0.914 | [85] 0.991 | [86] 0.993 | [87] 0.918 | [88] 1 | locus YPL055C, strain LGE1, stronger effect = lower value 0.999 | [89] 0.994 | [90] 0.951 | [91] 1.01 | locus YPL241C, strain CIN2, stronger effect = lower value 1.01 | [92] 0.929

Reference: PubChem BioAssay AID1159580 (chemical genetic matrix, 2015)
